Screening data: PubChem BioAssay, National Center for Advancing Translational Sciences (NCATS)
A selection: hits, their analogues and other compounds. The true share with any hit is near 10%.
CtBP-E1A blk: CtBP/E1A binding inhibition; actives 0.49% (n = 340,000); AlphaScreen GST-E1A/His-CtBP binding, 1536-well; hits give low values; activity change, % (concentration not given with the values); in the data active = activity change below about -65%; inconclusive = mostly about -30% to -63%; note: % is set by controls: 0 for no effect and ±100 for the full control effect
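In 5 uL wells, 23 nL compound meets equimolar GST-E1A and His-CtBP (5X stock 125 nM each) for 2 h, 37 °C. Beads (5X, 50 ug/mL) then 1 h, 37 °C, dark.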
HP1b chromo inh: HP1-beta chromodomain-methylated histone interaction inhibition. AlphaScreen HP1-beta / biotin-H3K9me3 peptide binding. Potency, µM (highest dose often 114 µM), inactives show at the top dose activity change, negative = inhibition, actives largely listed as inhibitors. actives 0.56% (n = 390,000). AID 540317; note: potency is the fitted concentration of half-maximal effect; nearly all actives have a fitted effect of over 70% in size
Target sequence (P83916 whole entry, looked up): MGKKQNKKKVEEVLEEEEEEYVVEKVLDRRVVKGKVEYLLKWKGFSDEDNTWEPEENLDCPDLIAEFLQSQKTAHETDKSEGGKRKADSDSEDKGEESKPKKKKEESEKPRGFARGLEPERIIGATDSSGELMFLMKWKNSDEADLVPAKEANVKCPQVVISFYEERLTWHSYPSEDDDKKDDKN
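Compound inhibition of the preformed complex between 50 nM HP1-beta and 50 nM biotinylated H3K9me3 peptide was read by AlphaScreen. Buffer was PBS pH 7.4 with 0.01% Tween-20. Incubations ran 30 min at room temperature, with 10 ug/mL donor/acceptor beads.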
G9a block: blocks human histone lysine methyltransferase G9a; Q96KQ7; G9a H3K9 monomethylation, AlphaScreen, 2 h; Potency, µM (top dose mostly 102 µM), inactives show top-dose activity, negative = inhibition, most hits filed as inhibitors; actives 8.8% (n = 350,000); AID 504332; note: potency is the fitted concentration of half-maximal effect; % is set by controls: 0 for no effect and ±100 for the full control effect; nearly all actives have a fitted effect of over 75% in size
Target sequence (Q96KQ7 913-1193 limits assumed): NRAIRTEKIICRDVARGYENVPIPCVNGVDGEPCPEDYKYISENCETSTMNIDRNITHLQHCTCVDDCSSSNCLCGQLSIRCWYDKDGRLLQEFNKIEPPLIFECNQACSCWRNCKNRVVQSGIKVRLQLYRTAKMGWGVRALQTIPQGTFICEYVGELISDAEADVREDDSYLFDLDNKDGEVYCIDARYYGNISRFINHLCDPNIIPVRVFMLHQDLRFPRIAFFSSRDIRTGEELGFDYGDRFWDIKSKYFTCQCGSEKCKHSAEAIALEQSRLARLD
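AlphaScreen read-out: biotin-H3K9 peptide (500 nM) methylation by 20 nM enzyme with 20 uM SAM, 2 h at room temperature after 15 min compound preincubation; anti-monomethyl H3K9 antibody plus donor/acceptor beads, 10 min dark.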
JMJD2A Tudor inh: JMJD2A Tudor domain (human) inhibition; AlphaScreen JMJD2A-Tudor / H3K4me3 peptide binding; Potency, µM (series often up to 114 µM), for the others: at the highest dose activity change, negative = inhibition, actives largely listed as inhibitors; actives 4.4% (n = 390,000); AID 504339; note: potency is the fitted concentration of half-maximal effect; % is set by controls: 0 for no effect and ±100 for the full control effect; nearly all actives have a fitted effect of over 50% in size
BAZ2B inh: BAZ2B (human) inhibition; Q9UIF8; AlphaScreen BAZ2B-H3K14Ac peptide displacement; Potency, µM (highest dose often 114 µM), without a hit: at the top dose activity change, negative = inhibition, most hits filed as inhibitors; actives 4.4% (n = 360,000); AID 504333; note: potency is the fitted concentration of half-maximal effect; % is set by controls: 0 for no effect and ±100 for the full control effect; nearly all actives have a fitted effect of over 60% in size
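Multi-concentration screen (max 110 uM) measuring displacement of acetylated histone H3 peptide from BAZ2B by AlphaScreen, using 50 nM protein, 50 nM peptide and 10 ug/mL streptavidin donor plus Ni-chelate acceptor beads.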
Six1-Eya2 inh: inhibitors of human Six1/Eya2 interaction; actives 0.56% (n = 360,000); AID 651725; AlphaScreen GST-Six1/His-Eya2 binding, biochemical; hits give low values; activity change, % (concentration not given with the values); Q15475+O00167; in the data active = activity change below about -65%; inconclusive = mostly about -30% to -63%; note: % is set by controls: 0 for no effect and ±100 for the full control effect
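AlphaScreen luminescence read after one hour at 37 °C in darkness. Pin-transferred compounds met GST-Six1 and His-Eya2 protein (5X stock 250 nM/500 nM) plus glutathione donor and Ni-chelate acceptor beads (5X, 50 ug/mL).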
* = called active by the depositor; ? = inconclusive; / = no result given; [ ] = remark or other dose. Unless noted, calls come from the whole dose curve; as a rule, active = well fitted inhibition curve with a large enough effect; inconclusive = small, poorly fitted or top-dose-only effect; inactive = no such curve, though single readings can be large or run the other way.

SMILES | CtBP-E1A blk | HP1b chromo inh | G9a block | JMJD2A Tudor inh | BAZ2B inh | Six1-Eya2 inh
CC(=O)c1c(C)oc2c1cc(NS(=O)(=O)c1ccc(C(=O)O)cc1)c1ccccc12 | -22 | -19% | ? | -14% | -7% | ?
CNC(=S)N/N=C/c1cn(CCOc2cccc(OC)c2)c2ccccc12 | -9 | ? | 45µM* | ? | ? | ?
CN1C(=O)C2CCCCN2c2ccc(C(=O)NCc3ccccc3Br)cc21 (centres undefined) | / | 10%[57 µM] | 5%[59 µM] | -27% | -25% | /
c1ccc(-c2ccccc2OCCCN2CCOCC2)cc1 | / | ? | / | 7.9µM* | 18µM* | 3
CC(C)(C)c1ccc(CC(=O)N2CCC2(C)C(=O)Nc2cccc3cccnc23)cc1 (centres undefined) | 0 | / | / | / | / | 2
O=C(c1nn2c(C(F)(F)F)cc(-c3ccco3)nc2c1Br)N1CCCc2ccccc21 | -21 | 1% | 18µM* | -13%[57.1 µM] | 2% | -27
O=C(NNC(=S)NC(=O)c1cccs1)c1cccnc1 | -2 | 45% | 45µM* | -9% | 9% | -9
CCc1ccc(NC(=O)CC2C(=O)OCCN2CC)cc1 (centres undefined) | / | 27% | 1.8µM* | -16% | -12% | /
Cc1cccc(NC(=O)Cn2cc(C(=O)c3ccco3)c3ccccc32)c1C | / | 14% | -31%[59 µM] | -17% | ? | /
Oc1ccccc1-c1csc(-c2ccccc2)n1 | 8 | 162% | 114% | 115% | 76% | 25
C/C(=N\OCC(=O)OCC(=O)N(C)c1ccccc1)c1ccc2c(c1)OCO2 | / | 35% | 9%[12.7 µM] | 5% | 79µM* | -3
CC(=O)NCc1ccc(C(=O)COC(=O)COc2ccccc2)s1 | 6 | 23% | 20µM* | -9% | -31% | -1
CS(=O)(=O)c1ccc2nc(NC(=O)Nc3ccc(Cl)cc3)sc2c1 | 15 | 25% | ? | -15% | -29% | -2
CCCCN1/C(=C/c2cccc[n+]2C)Sc2cc(NC(C)=O)ccc21 | / | 15% | 45µM* | 28µM* | -29% | 0
CC1(C)Cc2c(C#N)c(N)n(-c3ccccc3)c(=S)c2CO1 | 12 | 37% | / | 4% | -5% | 3
COc1ccc(N2CCN(C(=O)COC(=O)CCc3ccccc3)CC2)cc1 | 11 | 27% | -22%[12.7 µM] | 11% | -3% | -4
Cc1ccc(NC(=O)COC(=O)C(CC(C)C)N2C(=O)C3CC=CCC3C2=O)c(C)c1 (centres undefined) | -3 | 34% | 37%[59 µM] | -13% | -3% | 9
Cc1c(C(=O)N2CCN(C(=O)c3ccco3)CC2)sc2nc(-c3ccc(F)cc3)cn12 | -4 | 31% | 40µM* | -22% | -21% | -8
COc1ccc(N2CCN(C(c3ccccc3F)c3sc4nc(-c5ccco5)nn4c3O)CC2)cc1 (centres undefined) | / | ? | ? | ? | 40µM* | /
O=C(c1cccc(S(=O)(=O)N2CCc3ccccc3C2)c1)N1CCN(c2ccccc2)CC1 | -10 | 17% | -2%[59 µM] | -7% | -30% | -12
c1ccc2c(c1)ncn2Cc1nnc2sc(-c3ccncc3)nn12 | -3 | -26% | ? | ? | -25% | -3
COc1ccc(CCC(=O)NNC(=O)Nc2ccc(OC)c(OC)c2)cc1 | 6 | 38% | 2% | 3% | -1% | 10
Cn1c(SCCC#N)nnc1-c1ccc(F)cc1 | / | / | -1% | / | / | /
O=C1c2c(O)cc(O)cc2O[C@H](c2ccc(O)c(O)c2)[C@@H]1O | / | / | -12%[59 µM] | / | ? | /
CCCCn1c(SCC(=O)c2ccccc2)nc2sc3c(c2c1=O)CCCC3 | / | 33% | 1%[59 µM] | -11% | -2% | /
SMILES | CtBP-E1A blk | HP1b chromo inh | G9a block | JMJD2A Tudor inh | BAZ2B inh | Six1-Eya2 inh
Cc1n[nH]c(=O)c2c(NC(=O)COC(=O)/C=C/c3cccc(C(F)(F)F)c3)oc(C)c12 | 4 | 40% | 10µM* | -20% | 6% | -1
CC(=O)N/C(=C\c1ccccc1)C(=O)OCC(=O)N1CCCCCC1 | -21 | 18% | -38% | -7% | 1% | -7
C=CCOc1c(Br)cc(/C=C2/C(=O)ON=C2C)cc1OC | 0 | 12% | 32µM* | 20µM* | ? | 5
Cc1ccc2c(c1)/C(=N/N1C(=O)c3ccccc3C1=O)C(=O)N2 | 4 | 13% | -12%[59 µM] | -4% | 0% | -1
CN(C)c1ccc(S(=O)(=O)N2CCCCC2)cc1NC(=O)CN1C(=O)NC2(CCCC2)C1=O | -1 | 21% | 14µM* | -17% | 10% | 9
COc1ccc(C(=O)N/C(=C\c2ccccc2)C(=O)NC(CC(C)C)C(=O)O)cc1 (centres undefined) | 9 | 9% | 4% | -9% | -1% | 12
CC(=O)C1=C(O)C(=O)N(CCCCCC(=O)O)C1c1ccc(N(C)C)cc1 (centres undefined) | -3 | 12% | ? | 32µM* | 79µM* | 10
CCCOc1ccc(OCCN2CCCC(C)C2)cc1 (centres undefined) | 0 | 39% | 14µM* | ? | 56µM* | -6
CCc1sc(NC(=O)COC)nc1-c1ccccc1 | -8 | -22% | 35µM* | -10% | 3% | -2
Cc1c(C2CC(=O)N(c3ccccc3)C2=O)[nH]n(-c2ccccc2)c1=O (centres undefined) | -15 | 20% | 35µM* | -22% | ? | -11
CCOC(=O)CN1NC2(CCCCCC2)NC1=S | 9 | 60% | / | 50µM* | -11% | 0
CCCC(=O)Nc1sc(C)c(C)c1C#N | 0 | -6% | 45µM* | -12% | -23% | 0
C[n+]1ccccc1/C=C/c1ccc([N+](=O)[O-])cc1 | 2 | 35% | 25µM* | -6% | -15% | 3
CC(C)(C)c1cc(=O)n2[nH]c(N)nc2n1 | 0 | 28% | / | ? | 56µM* | -28
CC(=O)N1N=C(c2ccc3ccccc3c2)OC1(C)C | -10 | 72% | 13%[59 µM] | 17% | 10% | 4
CCOC(=O)c1[nH]cnc1N=Nc1c(O)ccc2ccccc12 | -70* | -31% | 50µM* | 79µM* | 11µM* | -82*
COC(=O)c1ccc([C@@H]2Nc3c(OC)ccc(C)c3[C@@H]3C=CC[C@@H]32)cc1 | / | -8% | 3.2µM* | ? | ? | /
O=C1C2CCCCC2C(=O)N1c1ccc(NC2CCN(Cc3ccccc3)CC2)c([N+](=O)[O-])c1 (centres undefined) | / | ? | ? | 45µM* | 40µM* | -17
CN(C)c1ccc(NC(=O)c2ccc(Cn3cc([N+](=O)[O-])cn3)cc2)cc1 | ? | 45µM* | 14µM* | 50µM* | 25µM* | ?
